Measured values from ChEMBL document CHEMBL3988442, “University of Dundee, Small-Polar-MMV Screening Library” (2021).
The campaign covered roughly 48,000 compounds. About 13,000 (27%) showed an effect of 50% or more. The list shows a part of the results.

These compounds were tested on Wolbachia pipientis (assay: Anti-Wolbachia Cell-Based Screen). Details: 5 µM.
Type: functional
Set-up: scale not given: in the data most compounds retested in dose-response had high values

| SMILES | Percent Effect |
| --- | --- |
| O=C(c1cncs1)N1CCC(Cc2cnc3[nH]ccc3c2)CC1 | 101.1% |
| CC(O)CCN(C)S(=O)(=O)Cc1ccc(Br)cc1 (centres undefined) | -1.579% |
| CN(C)c1nc(O)cc(C2CCN(C(=O)Cc3ccccn3)C2)n1 (centres undefined) | 148.4% |
| O=C(CCc1ccccn1)NC1CCN(c2cccc(Cl)c2)C1 (centres undefined) | 3.633% |
| O=C(O)[C@H]1C[C@H](C(=O)NC2CC2)CN(Cc2ccc(-c3cc[nH]n3)s2)C1 | -5.985% |
| Fc1ccc(OCCCN2CCOC(Cn3cncn3)C2)cc1 (centres undefined) | 3.822% |
| Cc1noc([C@@]23CCO[C@@H]2CCN(C(=O)C2CCOCC2)C3)n1 | -2.403% |
| CC(NCc1ccc(C(N)=O)cc1)c1ccc(Cl)c(Cl)c1.Cl (centres undefined) | -6.625% |
| Cn1nnn(-c2ccc(NS(=O)(=O)c3ccc(F)c(Cl)c3)cc2)c1=O | -5.508% |
| COc1ccccc1OCc1cc(C(=O)N2C[C@@H](C)O[C@@H](C)C2)n[nH]1 | -20.33% |
| Cc1nc(NC2CCS(=O)(=O)CC2)cc(C2CCCNC2)n1 (centres undefined) | 5.772% |
| CC(NC(=O)CSCC(=O)Nc1ccccc1)c1ccccc1 (centres undefined) | 5.031% |
| COCC(=O)N1CC2=CC(C)(C)COc3ccc(OC)c(c32)C1 | 86.58% |
| CCOc1ccccc1CCNC(=O)NCC(O)c1ccsc1 (centres undefined) | -9.165% |
| CSc1ccc(NCC(=O)NCC2CC2)cc1F | -20.57% |
| Cc1cccc(CN2CCC(c3nccn3CC(N)=O)CC2)n1 | -14.31% |
| CN(C)C(=O)C1(C)CN(Cc2cn(C)c3ccccc23)CCO1 (centres undefined) | 120.9% |
| N#CCCn1cnc2c(Br)cc(Br)cc2c1=O | 26.83% |
| CS(=O)(=O)NC1CCN(CCOCc2ccccc2)CC1 | 0.008163% |
| CC(=O)N1CCCC2(CN(Cc3ccc(C)s3)CCO2)C1.O=C(O)C(F)(F)F (centres undefined) | 0.2205% |
| CCCN(CC1COc2ccccc2O1)C(=O)CCn1cncn1 (centres undefined) | -2.229% |
| Cc1cnn(C2CN(Cc3nc(-c4ccsc4)no3)C2)c1 | 107.2% |

| SMILES | Percent Effect |
| --- | --- |
| CC(=O)N(C)CC(=O)NC1(c2ccc(F)cc2)CCCC1 | -10.47% |
| Cc1ccc(F)c2c1N(C(=O)Cc1c(C)nn(C)c1C)CCC2 | 55.91% |
| Cc1nc2ccc(C(=O)N3CCN(CCO)[C@@H]4CS(=O)(=O)C[C@@H]43)cc2o1 | -12.01% |
| Cc1ccc(N2CCCC3(CCN(C(=O)NC4CCCC4)C3)C2)nn1 (centres undefined) | 1.477% |
| CN(C)CCn1ccnc1C1CCN(C(=O)CCc2ccncc2)CC1 | -7.346% |
| C[C@]1(O)CN(Cc2ncc[nH]2)CC[C@@H]1Oc1cccc(F)c1 | 143.6% |
| CC(C)(C)c1ncc(CNCC2CN(C3CC3)CCO2)s1 (centres undefined) | 77.82% |
| O=C(Cn1cccnc1=O)NC(Cc1cccs1)c1ccccn1 (centres undefined) | -8.701% |
| CN(C)c1cc(C(=O)N2CCCCC2Cn2cccn2)ccn1 (centres undefined) | 105% |
| Cc1cc(CN2CCN(C(=O)c3sccc3C(C)C)CC2)no1 | -0.2452% |
| COCC(=O)NCC[C@H]1CC(C)(C)Oc2ccc(OC)cc21 | 109.1% |
| CCN(C)S(=O)(=O)c1ccc(Cl)cc1C#N | -3.723% |
| CS(=O)(=O)N[C@@H]1CN(Cc2ccccc2)C[C@@H]2CCCO[C@@H]21 | -3.887% |
| O=C(c1ccc(Cl)o1)N1CCCN(Cc2cscn2)CC1 | 4.253% |
| CCc1ccc(CN2Cc3nccn3CC(Cn3cncn3)C2)o1.O=C(O)C(F)(F)F (centres undefined) | 101.6% |
| CN1CCCc2ccc(S(=O)(=O)NC(=O)C3CC=CC3)cc21 | -3.642% |
| Cc1[nH]ccc1C(=O)N1C[C@H]2CC[C@@H]1CN(S(=O)(=O)N(C)C)C2 | -3.55% |
| O=C(O)c1ccc2c(c1)C1(CCCCC1)CN2C(=O)c1cccc(F)c1 | -4.529% |
| Cn1ncc2c1C(COCC1CC1)CN(C(=O)Cc1ccsc1)C2 (centres undefined) | 0.3372% |
| COc1ccc(OC)c(CNCc2ccnc(N3CCOCC3)c2)c1 | 119.2% |
| O=S(=O)(Nc1ccon1)c1cc(Cl)cc2c1OCC2 | 4.815% |
| CCCn1cc(-c2cc(C(=O)N(C)C)c3ccc(OC)cc3n2)cn1 | 91.31% |

| SMILES | Percent Effect |
| --- | --- |
| O=C(OC1CCC1)c1ncccc1C(F)(F)F | -15.91% |
| CCc1ccc(C(=O)N2CCC(N(C)C(=O)OC(C)(C)C)C2)o1 (centres undefined) | 8.552% |
| CCc1c(C(=O)O)nnn1-c1cc(C)cc(C)c1 | 90.67% |
| COc1ccc(CCN2CCc3c(nc(C4CC4)n3C)C2)cc1 | -1.016% |
| O=C(O)C(c1ccc2[nH]ccc2c1)N1CCOCC1 (centres undefined) | 14% |
| COc1cc(C)ccc1S(=O)(=O)N1CC[C@](C)(O)[C@H](C)C1 | -18.99% |
| CC(c1cccc(Cl)c1)N1CCN(S(C)(=O)=O)CC1 (centres undefined) | 0.53% |
| CCN(C(c1cccnc1)c1ccc(F)cc1F)S(C)(=O)=O (centres undefined) | -3.142% |
| CCc1ccccc1CN1CC[C@@H](NC(=O)c2cccnc2)[C@H](O)C1 | -11.05% |
| Cc1cnc(N2CCC3(CCC(C(=O)NC(C)C)C3)CC2)nc1.O=C(O)C(F)(F)F (centres undefined) | -24.15% |
| CC(C)Nc1nc2c(c(NC3CC3)n1)CCN(C1CCOCC1)CC2 | -24.37% |
| CC1CCN(C(=O)[C@@H]2CC[C@@H]3[C@@H](CCN3c3ncc(F)cn3)O2)CC1.O=C(O)C(F)(F)F | -5.679% |
| COCc1cc(NCc2cccnc2Oc2ccc(C)nc2)ncn1 | -2.689% |
| CCOCC1CC2(CCN(C(=O)c3ccccc3F)CC2)CO1 (centres undefined) | -17.98% |
| Cc1noc([C@@H]2C[C@H]3OCC[C@H]3N(Cc3sccc3C)C2)n1.O=C(O)C(F)(F)F | 9.269% |
| CC(C)(C#N)C(=O)Nc1nccn1Cc1ccc(Br)cc1 | -2.576% |
| NC(=O)CC1CCN(C(=O)NCc2ccccc2-n2cccn2)CC1 | 4.172% |
| COCC(=O)N1CC[C@]2(O)CCN(C(=O)CCc3ccsc3)C[C@@H]2C1 | 120% |
| CC(=O)N1CCCC2(C1)CN(C(=O)C1CCCCC1)CCO2 (centres undefined) | -22.57% |
| O=C(c1cc[nH]n1)N1CCC(c2nccn2Cc2ccncc2)CC1 | -13.9% |
